# Experimental data published in article PMC5540273 (PLoS ONE, 2017).
# Tested on: ZAK
# Details: concentration: 1 μM, replicates: in singlicate; n = 1
# 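Note: KINOMEscan kinase panel screen.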
row,SMILES,%Inh
1,Nc1n[nH]c2cnc(-c3ccccc3)cc12 [SB-642124],16%
2,CN(c1ccc(NC(=O)Nc2cc(C(F)(F)F)ccc2F)cc1)c1ccnc(Nc2ccc(S(N)(=O)=O)cc2)n1 [GW809893],94.8%
3,CC(C)c1nc(-c2cccc(NS(=O)(=O)c3c(F)cccc3F)c2F)c(-c2ccnc(Nc3ccc(N4CCOCC4)nc3)n2)s1 [GSK2008607],99.1%
4,O=C(Nc1cccc(-c2nn3ncccc3c2-c2ccnc(Nc3ccccc3)n2)c1)c1c(F)cccc1F [GSK198271],96.6%
5,O=C(Nc1ccccc1F)NC1CCN(c2ccnc(Nc3ccc(F)cc3)n2)CC1 [GSK1379800],30%
6,Cl.c1ccc(-c2ccc3c(Nc4ccc5[nH]ccc5c4)ccnc3c2)nc1 [GW440138],0%
7,COc1ccc(CNC(=O)NC2CCN(c3ccnc(Nc4ccc(F)cc4)n3)CC2)cc1 [GSK1379788],0%
8,CN(C)Cc1ccc(-c2ccc3c(Nc4ccc(Oc5ccccn5)cc4)ccnc3c2)o1 [GW567148],65%
9,CNC(=O)c1ccccc1Nc1nc(Nc2ccc(N3CCOCC3)cc2)ncc1Cl.Cl [GSK1576028],13%
10,CCS(=O)(=O)c1ccc(OC)c(Nc2nccc(-c3c(-c4cccc(NC(=O)c5c(F)cccc5F)c4)nn4ncccc34)n2)c1 [GSK326180],28%
11,c1ccc(Oc2ccc(Nc3ccnc4cc(-c5ccc(CNCCN6CCOCC6)o5)ccc34)cc2)nc1 [GW567145],77%
12,Cc1ccc(C)c(NC(=O)NC2CCN(c3ccnc(Nc4ccc(F)cc4)n3)C2)c1 (stereo not drawn) [GSK1379720],15%
